Results reported in PubChem BioAssay.
Calls of active or inactive are those of the source.

Columns and labels:
[1] = binders of probe aFSTL3 on microarray, primary screen, stem cell growth factor project, biochemical, small-molecule microarray, fluorescence 635/667 (AID 1064); settings: higher = more signal;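 further: measures binding of the biotinylated anti-FSTL3 antibody to printed compounds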
[2] = binders from COS7 lysate, DM2A8 probe, primary screen, torsin A project, cell lysate, small-molecule microarray, fluorescence 635/667 (AID 1065); settings: higher = more signal, COS7 lysate expressing mutant human TOR1A
[3] = binders of probe aFGF2 on microarray, primary screen, stem cell growth factor project, biochemical, small-molecule microarray, fluorescence 635/667 (AID 1067); settings: higher = more signal;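 further: measures binding of biotinylated aFGF2 protein to printed compounds on slides; z-score merges feature fluorescence and signal-to-noise across triplicate slides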
[4] = binders of probe aFGF10 on microarray, primary screen, stem cell growth factor project, biochemical, small-molecule microarray, fluorescence 635/667 (AID 1071); settings: higher = more signal;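 further: score merges 667 nm spot intensity and signal to noise from triplicate slides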
[5] = molecular target: Neurogenic locus notch homolog protein 2 (Homo sapiens) (UniProt Q04721); experiment: Notch2 binders on small-molecule microarrays, primary screen, biochemical, small-molecule microarray, 635 nm fluorescence, stem cell growth factors (AID 1073); settings: Notch2 binding, higher = more signal
[6] = molecular target: Pro-neuregulin-1, membrane-bound isoform (Homo sapiens) (UniProt Q02297); experiment: NRG1 binders on small-molecule microarrays, primary screen, psychiatric disease protein project, biochemical, small-molecule microarray, fluorescence 635/667 (AID 1075); settings: NRG1 binding, 635 nm fluorescence, higher = more signal;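 further: score combines 667 nm spot fluorescence with signal to noise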
[7] = tested on: Neuregulin-1 EGF-like domain; experiment: binders of neuregulin-1 EGF-like domain, primary screen, biochemical, small-molecule microarray, 635 nm fluorescence (AID 1081); settings: small-molecule microarray binding, higher = more signal;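 further: binding of the protein to compounds printed on small-molecule microarray slides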
[8] = FRG1 promoter luciferase signal modulators, primary screen, FRG1 inhibition for FSHD, cell-based, C2C12 myotubes, firefly/Renilla luciferase, luminescence (AID 1084); settings: higher = more signal, called active from +8 up or from −8 down
[9] = binders of probe aFST on microarray, primary screen, stem cell growth factor project, biochemical, small-molecule microarray, fluorescence 635/667 (AID 1086); settings: higher = more signal;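 further: score merges 667 nm fluorescence with signal-to-noise of each printed compound spot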
[10] = binders of probe aHhip on microarray, primary screen, stem cell growth factor project, biochemical, small-molecule microarray, fluorescence 635/667 (AID 1087); settings: higher = more signal;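 further: score merges spot fluorescence at 667nm with spot signal to noise ratio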
[11] = tested on: PRMT1 (protein arginine N-methyltransferase 1); experiment: PRMT1 binders on small-molecule microarrays, primary screen, biochemical, small-molecule microarray, 635 nm fluorescence (AID 1088); settings: small-molecule microarray binding, higher = more signal;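 further: binding of Prmt1 protein to compounds spotted on small-molecule microarray slides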
[12] = yeast growth modulation, basal conditions, primary screen, YJM789 clinical isolate, OD600, 24 h (AID 1089);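 further: growth of clinical yeast isolate S. cerevisiae YJM 789 seeded 1000 cells per well; test concentration not given here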; settings: S. cerevisiae YJM789 growth, higher = more signal, called active from +8 up or from −8 down
[13] = fission yeast growth modulation, primary screen, strain 972, OD600, 24 h, no modulator (AID 1090);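 further: basal condition with compound alone and no growth modifier present; test concentration not given here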; settings: S. pombe 972 growth, higher = more signal, called active from +8 up or from −8 down
[14] = S. cerevisiae growth modulation with rapamycin, primary screen, strain BY4716, OD600, 96 h (AID 1091); settings: higher = more signal, called active from +8 up or from −8 down; further: test concentration not given here
[15] = molecular target: Torsin-1A-interacting protein 2 (Homo sapiens) (UniProt Q8NFQ8); experiment: LULL1 binders on small-molecule microarray, primary screen, cell lysate, human LULL1 lysate, 635/667 nm fluorescence (AID 1092); settings: hLULL1 lysate binding, 635 nm fluorescence, higher = more signal;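 further: probe is lysate of COS7 cells overexpressing human LULL1; score merges per-feature 667 nm fluorescence with signal-to-noise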
[16] = E. coli growth modulation, two-sided OD650, primary screen, E. coli filamentation project, strain DRC41, 24 h (AID 1093); settings: OD650, 24 h, higher = more signal, called active from +8 up or from −8 down;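 further: MC1000 strain lacking acrAB efflux and sulA so SOS filamentation is blocked; test concentration not given here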
[17] = small-molecule microarray binders of probe aLefty2, primary screen, biochemical, biotinylated probe, 635/667 nm fluorescence (AID 1094); settings: higher = more signal;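 further: score merges spot fluorescence near 667 nm with spot signal-to-noise ratio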
[18] = tested on: Noggin (protein binding on small-molecule microarray); experiment: Noggin binders on small-molecule microarray, primary screen, biochemical, 635/667 nm fluorescence (AID 1095); settings: 635 nm fluorescence, higher = more signal;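 further: score merges 667 nm feature fluorescence with signal to noise over triplicate slides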
[19] = molecular target: Neurogenic locus notch homolog protein 3 (Homo sapiens) (UniProt Q9UM47); experiment: NOTCH3 binders on small-molecule microarray, primary screen, biochemical, 635/667 nm fluorescence (AID 1096); settings: NOTCH3 binding, 635 nm fluorescence, higher = more signal
[20] = small-molecule microarray binders of probe aEGFR, primary screen, biochemical, biotinylated probe, 635/667 nm fluorescence (AID 1097); settings: higher = more signal;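 further: probe is a biotinylated anti-EGFR antibody binding compounds printed on slides; score combines fluorescence near 667 nm and signal to noise of each spot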

Chain of Neurogenic locus notch homolog protein 3 (Homo sapiens) (Q9UM47 whole entry, looked up): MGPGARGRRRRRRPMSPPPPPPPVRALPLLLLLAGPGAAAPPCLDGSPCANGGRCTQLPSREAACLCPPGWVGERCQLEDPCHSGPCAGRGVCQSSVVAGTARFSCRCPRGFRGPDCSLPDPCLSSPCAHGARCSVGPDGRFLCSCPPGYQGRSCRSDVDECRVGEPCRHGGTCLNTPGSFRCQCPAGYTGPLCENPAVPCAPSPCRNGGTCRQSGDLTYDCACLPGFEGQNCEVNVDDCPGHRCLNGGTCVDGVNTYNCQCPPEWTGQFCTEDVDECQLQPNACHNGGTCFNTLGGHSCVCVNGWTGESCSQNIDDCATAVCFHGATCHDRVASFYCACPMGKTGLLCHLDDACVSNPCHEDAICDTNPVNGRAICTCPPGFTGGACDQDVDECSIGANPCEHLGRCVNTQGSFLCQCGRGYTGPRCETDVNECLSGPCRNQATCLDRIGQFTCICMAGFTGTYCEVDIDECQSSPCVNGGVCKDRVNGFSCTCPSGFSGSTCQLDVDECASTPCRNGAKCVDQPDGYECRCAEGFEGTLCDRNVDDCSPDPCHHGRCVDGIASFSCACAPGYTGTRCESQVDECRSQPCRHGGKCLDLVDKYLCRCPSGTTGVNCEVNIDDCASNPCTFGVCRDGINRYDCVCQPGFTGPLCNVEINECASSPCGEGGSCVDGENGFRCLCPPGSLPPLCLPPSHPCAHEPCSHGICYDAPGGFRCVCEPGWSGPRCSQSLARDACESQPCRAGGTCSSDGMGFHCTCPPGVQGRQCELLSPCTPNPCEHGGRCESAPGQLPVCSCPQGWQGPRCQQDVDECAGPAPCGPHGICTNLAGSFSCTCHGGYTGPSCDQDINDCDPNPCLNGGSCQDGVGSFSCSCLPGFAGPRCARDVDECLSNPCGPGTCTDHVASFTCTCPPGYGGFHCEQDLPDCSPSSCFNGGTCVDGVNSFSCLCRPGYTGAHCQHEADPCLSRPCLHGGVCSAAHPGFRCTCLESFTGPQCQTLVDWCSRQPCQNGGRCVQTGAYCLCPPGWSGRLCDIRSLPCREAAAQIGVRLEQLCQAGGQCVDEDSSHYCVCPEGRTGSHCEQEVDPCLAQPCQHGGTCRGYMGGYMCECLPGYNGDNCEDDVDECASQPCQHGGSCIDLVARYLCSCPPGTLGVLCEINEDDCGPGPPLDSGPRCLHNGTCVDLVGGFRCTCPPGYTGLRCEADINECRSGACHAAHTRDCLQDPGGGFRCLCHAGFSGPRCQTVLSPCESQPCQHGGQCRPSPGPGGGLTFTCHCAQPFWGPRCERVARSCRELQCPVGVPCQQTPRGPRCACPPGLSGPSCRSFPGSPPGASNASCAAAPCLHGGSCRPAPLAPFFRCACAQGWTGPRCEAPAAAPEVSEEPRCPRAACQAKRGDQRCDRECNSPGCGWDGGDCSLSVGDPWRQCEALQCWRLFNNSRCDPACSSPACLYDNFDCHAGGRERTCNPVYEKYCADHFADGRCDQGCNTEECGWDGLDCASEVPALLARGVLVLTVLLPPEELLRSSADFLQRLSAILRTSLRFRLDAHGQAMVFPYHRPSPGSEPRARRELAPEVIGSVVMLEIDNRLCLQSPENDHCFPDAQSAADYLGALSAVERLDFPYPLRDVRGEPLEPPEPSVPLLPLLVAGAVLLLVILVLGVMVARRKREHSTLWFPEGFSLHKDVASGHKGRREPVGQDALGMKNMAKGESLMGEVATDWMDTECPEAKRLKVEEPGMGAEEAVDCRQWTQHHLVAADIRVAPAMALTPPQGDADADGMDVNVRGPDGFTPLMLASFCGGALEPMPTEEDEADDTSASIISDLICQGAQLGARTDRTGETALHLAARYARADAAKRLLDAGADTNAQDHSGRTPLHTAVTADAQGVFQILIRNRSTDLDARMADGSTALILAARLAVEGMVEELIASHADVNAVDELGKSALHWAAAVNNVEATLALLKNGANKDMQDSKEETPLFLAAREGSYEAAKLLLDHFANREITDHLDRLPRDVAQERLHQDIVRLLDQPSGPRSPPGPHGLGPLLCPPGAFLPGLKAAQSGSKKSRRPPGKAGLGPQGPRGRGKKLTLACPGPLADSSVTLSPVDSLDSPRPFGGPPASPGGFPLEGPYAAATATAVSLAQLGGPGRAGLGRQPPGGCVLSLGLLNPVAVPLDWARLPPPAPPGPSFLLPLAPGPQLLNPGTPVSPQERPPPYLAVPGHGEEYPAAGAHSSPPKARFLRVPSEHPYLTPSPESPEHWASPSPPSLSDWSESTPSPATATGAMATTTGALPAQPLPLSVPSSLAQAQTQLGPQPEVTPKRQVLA
Chain of Pro-neuregulin-1, membrane-bound isoform (Homo sapiens) (Q02297 whole entry, looked up, the tested form may be a part, canonical isoform): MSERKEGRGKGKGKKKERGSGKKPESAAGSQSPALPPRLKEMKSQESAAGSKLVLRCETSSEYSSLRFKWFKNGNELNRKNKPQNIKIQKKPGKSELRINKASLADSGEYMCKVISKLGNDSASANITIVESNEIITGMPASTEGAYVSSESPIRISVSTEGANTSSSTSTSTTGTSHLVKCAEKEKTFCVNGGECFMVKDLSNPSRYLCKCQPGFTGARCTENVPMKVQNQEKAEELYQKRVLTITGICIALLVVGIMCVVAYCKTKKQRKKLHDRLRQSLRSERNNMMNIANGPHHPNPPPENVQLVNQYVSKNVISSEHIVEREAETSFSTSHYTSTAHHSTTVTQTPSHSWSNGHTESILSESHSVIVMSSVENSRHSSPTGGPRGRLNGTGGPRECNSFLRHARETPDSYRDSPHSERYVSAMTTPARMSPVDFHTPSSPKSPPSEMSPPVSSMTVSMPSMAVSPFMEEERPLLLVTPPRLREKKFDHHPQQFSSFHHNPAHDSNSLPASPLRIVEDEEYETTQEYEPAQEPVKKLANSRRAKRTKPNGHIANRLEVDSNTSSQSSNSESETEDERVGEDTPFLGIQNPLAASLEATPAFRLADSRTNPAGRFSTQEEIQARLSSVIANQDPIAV
Chain of Torsin-1A-interacting protein 2 (Homo sapiens) (Q8NFQ8 whole entry, looked up): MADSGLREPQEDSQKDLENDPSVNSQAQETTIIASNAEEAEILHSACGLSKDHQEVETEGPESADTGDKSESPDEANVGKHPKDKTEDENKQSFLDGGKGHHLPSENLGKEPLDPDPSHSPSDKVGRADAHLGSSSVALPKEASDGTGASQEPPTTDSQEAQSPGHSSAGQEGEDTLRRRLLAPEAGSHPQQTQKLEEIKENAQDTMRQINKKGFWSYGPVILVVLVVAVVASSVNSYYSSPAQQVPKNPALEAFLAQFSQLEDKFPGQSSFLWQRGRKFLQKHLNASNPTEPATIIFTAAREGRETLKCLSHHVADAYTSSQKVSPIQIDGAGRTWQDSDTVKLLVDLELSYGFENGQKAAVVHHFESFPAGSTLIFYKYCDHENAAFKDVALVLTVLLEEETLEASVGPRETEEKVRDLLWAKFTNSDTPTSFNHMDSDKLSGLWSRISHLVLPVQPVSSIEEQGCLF

SMILES: CCOC(=O)C1=CC[C@@H](c2ccccc2)N(S(=O)(=O)c2ccc(C)cc2)[C@H]1C#N
- composite z-score [1]: -0.18
- composite z-score [2]: -0.0196
- composite z-score [3]: -0.0381
- composite z-score [4]: 0.848
- composite z-score [5]: 1.25
- composite z-score [6]: 0.741
- composite z-score [7]: 1.29
- z-score [8]: 1.04 (inactive)
- composite z-score [9]: 1.1
- composite z-score [10]: -0.191
- composite z-score [11]: 0.811
- z-score [12]: 0.0536 (inactive)
- z-score [13]: -1.06 (inactive)
- z-score [14]: 0.281 (inactive)
- composite z-score [15]: 2.99
- z-score [16]: -0.121 (inactive)
- composite z-score [17]: -0.0179
- composite z-score [18]: -0.14
- composite z-score [19]: 0.612
- composite z-score [20]: 0.0985

SMILES: [N-]=[N+]=NCc1ccccc1C[C@]1(C(=O)NCc2ccccc2)N=C(c2ccc(OCCCO)cc2)O[C@H]1c1ccccc1CN=[N+]=[N-]
- composite z-score [1]: 1.79
- composite z-score [2]: 0.227
- composite z-score [3]: 0.14
- composite z-score [4]: 0.0819
- composite z-score [5]: 1.13
- composite z-score [6]: 1.73
- composite z-score [7]: 1.16
- z-score [8]: 0.976 (inactive)
- composite z-score [9]: 0.654
- composite z-score [10]: -0.082
- composite z-score [11]: 1.37
- z-score [12]: 1.27 (inactive)
- z-score [13]: 0.736 (inactive)
- z-score [14]: 22.6 (active)
- composite z-score [15]: 3.25
- z-score [16]: 1.79 (inactive)
- composite z-score [17]: -0.106
- composite z-score [18]: -0.243
- composite z-score [19]: 0.561
- composite z-score [20]: 0.0506

SMILES: CC(C)C[C@@H]1NC(=O)[C@H]2C[C@@H](C(=O)NCCCCCCNC(=O)CS)[C@@H](c3ccc(O)cc3)N2C1=O
- composite z-score [1]: -0.254
- composite z-score [2]: 1.62
- composite z-score [3]: -0.0297
- composite z-score [4]: 0.437
- composite z-score [5]: 0.766
- composite z-score [6]: 1.22
- composite z-score [7]: 1.34
- z-score [8]: 1.61 (inactive)
- composite z-score [9]: 0.665
- composite z-score [10]: -0.0296
- composite z-score [11]: 1.54
- z-score [12]: 0.107 (inactive)
- z-score [13]: 0.673 (inactive)
- z-score [14]: 0.185 (inactive)
- composite z-score [15]: 2.91
- z-score [16]: 0.205 (inactive)
- composite z-score [17]: -0.101
- composite z-score [18]: 1.14
- composite z-score [19]: 0.589
- composite z-score [20]: -0.0594

SMILES: COC(=O)[C@@]1(CCS(=O)(=O)c2ccccc2)N=C(c2ccc(OCCCO)cc2)O[C@H]1c1ccccc1N=[N+]=[N-]
- composite z-score [1]: -0.0367
- composite z-score [2]: 0.35
- composite z-score [3]: -0.051
- composite z-score [4]: 0.207
- composite z-score [5]: 1.05
- composite z-score [6]: 0.573
- composite z-score [7]: 1.21
- z-score [8]: -2.34 (inactive)
- composite z-score [9]: 0.252
- composite z-score [10]: -0.0346
- composite z-score [11]: 1.56
- z-score [12]: 0.349 (inactive)
- z-score [13]: -0.238 (inactive)
- z-score [14]: 34.6 (active)
- composite z-score [15]: 3.29
- z-score [16]: 0.96 (inactive)
- composite z-score [17]: -0.0341
- composite z-score [18]: 0.492
- composite z-score [19]: 1.09
- composite z-score [20]: -0.0968

SMILES: COC(=O)[C@@]1(Cc2ccc(OC)cc2)[C@H]2c3cc(C(=O)N(C)C)n(Cc4ccsc4Br)c3C[C@H]2CN1C(=O)c1ccccc1
- composite z-score [1]: 0.254
- composite z-score [2]: -0.162
- composite z-score [3]: 0.336
- composite z-score [4]: 0.752
- composite z-score [5]: 1.64
- composite z-score [6]: 1.89
- composite z-score [7]: 0.856
- z-score [8]: -0.778 (inactive)
- composite z-score [9]: 0.45
- composite z-score [10]: 0.239
- composite z-score [11]: -0.323
- z-score [12]: 1.36 (inactive)
- z-score [13]: 1.51 (inactive)
- z-score [14]: 1.53 (inactive)
- composite z-score [15]: 3.41
- z-score [16]: 0.126 (inactive)
- composite z-score [17]: 0.599
- composite z-score [18]: -0.56
- composite z-score [19]: 0.251
- composite z-score [20]: 0.301
